Measurements as given in PubChem BioAssay (NCATS).
Several values for one entry are separate records, joined by “and”; a condition that tells them apart may be missing. Identical values can stand only once. Inconclusive results are not listed. Entries that show only a call come without a potency. Activity calls are given as the source filed them. Calls come from the whole dose curve; as a rule, active = well fitted curve in the direction sought with a large enough effect; inconclusive = small, poorly fitted or top-dose-only effect, or another doubt; inactive = no such curve, though single readings can be large; an effect the other way counts as inactive or inconclusive.

Tests used:
[1] = qHTS of pediatric cancer cell lines to identify multiple opportunities for drug repurposing: Primary screen for LAN-5 cells (AID 1347100); conditions: LAN-5 neuroblastoma viability, CellTiter-Glo luminescence, 48 h; series mostly up to 46 µM; note: potency is the fitted concentration of half-maximal effect
In short: (§1)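 Cells (500-1,000/well) in growth media were settled 5 h at 37 degrees C, then given compounds for 48 h. Viability was read as CellTiter-Glo luminescence. Primary runs used MIPE at 11 points (0.78 nM-46 µM) and NPC at 8 points (0.59 nM-46 µM); follow-ups used 11 points.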

[2] = qHTS of pediatric cancer cell lines to identify multiple opportunities for drug repurposing: Primary screen for Rh18 cells (AID 1347102); conditions: Rh18 rhabdomyosarcoma viability, CellTiter-Glo luminescence, 48 h; series mostly up to 46 µM; note: nearly all actives have a fitted effect of over 65% in size; note: potency is the fitted concentration of half-maximal effect
In short: as §1

[3] = qHTS of pediatric cancer cell lines to identify multiple opportunities for drug repurposing: Primary screen for OHS-50 cells (AID 1347103); conditions: OHS-50 osteosarcoma viability, CellTiter-Glo luminescence, 48 h; series mostly up to 57.3 µM; note: nearly all actives have a fitted effect of over 40% in size; note: potency is the fitted concentration of half-maximal effect
In short: (§2)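 Cells (500-1,000/well) rested 5 h, then received compounds for 48 h; metabolically active cells were measured by CellTiter-Glo luminescence. Final concentrations spanned up to 46 µM (MIPE, 11-point) or 0.59 nM-46 µM (NPC, 8-point) in primary screens, 11-point in follow-ups.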

[4] = qHTS of pediatric cancer cell lines to identify multiple opportunities for drug repurposing: Primary screen for RD cells (AID 1347104); conditions: RD rhabdomyosarcoma viability, CellTiter-Glo luminescence, 48 h; series mostly up to 46 µM; note: nearly all actives have a fitted effect of over 55% in size; note: potency is the fitted concentration of half-maximal effect
In short: (§3)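 Following a 5-hour attachment period, cells at 500-1,000/well received compounds and were cultured for 48 hours. CellTiter-Glo was added and luminescence read to estimate viable, metabolically active cells.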

[5] = qHTS of pediatric cancer cell lines to identify multiple opportunities for drug repurposing: Primary screen for MG 63 (6-TG R) cells (AID 1347105); conditions: MG 63 (6-TG R) viability, CellTiter-Glo, 48 h; series mostly up to 46 µM; note: nearly all actives have a fitted effect of over 50% in size; note: potency is the fitted concentration of half-maximal effect
In short: as §3

[6] = qHTS of pediatric cancer cell lines to identify multiple opportunities for drug repurposing: Primary screen for control Hh wild type fibroblast cells (AID 1347106); conditions: Hh wild-type fibroblast viability, CellTiter-Glo luminescence, 48 h; series mostly up to 46 µM;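 note: a drop in luminescence marks cytotoxicity and a rise apparent proliferation; nearly all actives have a fitted effect of over 55% in size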
In short: as §1

[7] = qHTS of pediatric cancer cell lines to identify multiple opportunities for drug repurposing: Primary screen for Rh30 cells (AID 1347107); conditions: Rh30 rhabdomyosarcoma viability, CellTiter-Glo luminescence, 48 h; series mostly up to 46 µM; note: nearly all actives have a fitted effect of over 75% in size; note: potency is the fitted concentration of half-maximal effect
In short: as §1

[8] = qHTS of pediatric cancer cell lines to identify multiple opportunities for drug repurposing: Primary screen for Rh41 cells (AID 1347108); conditions: Rh41 rhabdomyosarcoma viability, CellTiter-Glo luminescence, 48 h; series mostly up to 46 µM; note: nearly all actives have a fitted effect of over 70% in size; note: potency is the fitted concentration of half-maximal effect
In short: as §3

[9] = qHTS of pediatric cancer cell lines to identify multiple opportunities for drug repurposing: Primary screen for NB1643 cells (AID 1347099); conditions: NB1643 neuroblastoma viability, CellTiter-Glo luminescence, 48 h; series mostly up to 46 µM; note: nearly all actives have a fitted effect of over 50% in size; note: potency is the fitted concentration of half-maximal effect
In short: as §3

[10] = qHTS of pediatric cancer cell lines to identify multiple opportunities for drug repurposing: Primary screen for BT-12 cells (AID 1347101); conditions: BT-12 viability, CellTiter-Glo luminescence, 48 h; series mostly up to 57.3 µM; note: nearly all actives have a fitted effect of over 25% in size; note: potency is the fitted concentration of half-maximal effect
In short: as §2

Row | SMILES | Potency [1] | Potency [2] | Potency [3] | Potency [4] | Potency [5] | Potency [6] | Potency [7] | Potency [8] | Potency [9] | Potency [10]
1 | CN(C)[C@@H]1C(=O)C(C(N)=O)=C(O)[C@@]2(O)C(=O)C3=C(O)c4c(O)cccc4[C@@](C)(O)[C@H]3C[C@@H]12 | inactive | inactive | inactive | inactive | inactive | inactive | inactive | inactive |  | 
2 | Oc1cccc2cccnc12 |  | inactive |  |  | inactive |  | inactive |  |  | 
3 | CCC(COC(=O)c1cc(OC)c(OC)c(OC)c1)(c1ccccc1)N(C)C (stereo not given) |  | inactive |  | inactive | inactive | inactive | inactive | inactive | inactive | 
4 | CO[C@]12CC[C@@]3(C[C@@H]1[C@](C)(O)C(C)(C)C)[C@@H]1Cc4ccc(O)c5c4[C@@]3(CCN1CC1CC1)[C@H]2O5 |  |  | 25 µM (active) |  | 30.3 µM (active) |  |  |  |  | 
5 | CNC(=O)c1ccc(N2C(=S)N(c3ccc(C#N)c(C(F)(F)F)c3)C(=O)C23CCC3)cc1F |  | inactive |  |  | 11.8 µM (active) |  |  | 11.8 µM (active) |  | inactive
6 | CC(C)=CCOc1c2occc2cc2ccc(=O)oc12 | inactive | inactive |  | inactive | inactive | inactive | inactive | inactive | inactive | 
7 | C[C@]12C/C(=C/O)C(=O)C[C@@H]1CC[C@@H]1[C@@H]2CC[C@@]2(C)[C@H]1CC[C@]2(C)O |  | inactive |  | inactive | inactive | inactive | inactive | inactive |  | 
8 | COc1ccc2c(c1OC)CN1CCc3cc4c(cc3C1C2)OCO4 (stereo not given) |  | inactive | 17.4 µM (active) | inactive | inactive | inactive | inactive | inactive | inactive | 15.5 µM (active)
9 | COc1ccc(Cc2nccc3cc(OC)c(OC)cc23)cc1OC |  | inactive |  |  | inactive | inactive | inactive |  | inactive | 
10 | Cc1sc2c(c1C)C(c1ccc(Cl)cc1)=N[C@@H](CC(=O)OC(C)(C)C)c1nnc(C)n1-2 | 0.59 µM (active) | 0.935 µM (active) | 0.344 µM (active) | 0.59 µM (active) |  |  |  | 0.743 µM (active) | 5.9 µM (active) | 
11 | N[C@@H](Cc1ccc(N(CCCl)CCCl)cc1)C(=O)O | 5.96 µM (active) and 3.72 µM (active) | 21.1 µM (active) | 9.78 µM (active) and 3.85 µM (active) | inactive | 16.8 µM (active) and 18.7 µM (active) | inactive | inactive |  | 9.44 µM (active) and 16.6 µM (active) | 
12 | CNC(=O)N1N=C(c2ccc(N)cc2)c2cc3c(cc2CC1C)OCO3 (stereo not given) | 5.9 µM (active) |  | 3.85 µM (active) |  |  | inactive | inactive |  |  | 
13 | COC[C@H]1OC(=O)c2coc3c2[C@@]1(C)C1=C(C3=O)C2CCC(=O)[C@@]2(C)C[C@H]1OC(C)=O (stereo not given in full) | 11.8 µM (active) | 20.9 µM (active) | 4.32 µM (active) | 18.7 µM (active) | 9.35 µM (active) |  |  | 18.7 µM (active) | 11.8 µM (active) | 
14 | N#CC(C#N)=Cc1ccc(O)c(O)c1 |  | inactive |  | inactive | inactive | inactive | inactive | inactive | inactive | 
15 | CC(O)(CS(=O)(=O)c1ccc(F)cc1)C(=O)Nc1ccc(C#N)c(C(F)(F)F)c1 (stereo not given) |  | inactive |  | 5.9 µM (active) | 3.72 µM (active) |  | 3.72 µM (active) | 3.72 µM (active) | 3.32 µM (active) | 
16 | CC[C@@H](CO)NC(=O)[C@@H]1C=C2c3cccc4c3c(cn4C)C[C@H]2N(C)C1 |  | inactive | inactive | inactive |  | inactive | inactive | inactive |  | 
17 | Cn1c(CCCC(=O)O)nc2cc(N(CCCl)CCCl)ccc21 |  | inactive | 24.6 µM (active) and 24.3 µM (active) | inactive | inactive | inactive | inactive | inactive | 18.7 µM (active) | inactive
